Compounds with a hit are over-represented: about 0.5% of the library has one in this group of screens.
Tat export inh: E. coli Tat transport inhibition | E. coli MC4100 TorA-mCherry Tat export, fluorescence | inhibition, % at 10 µM | 340,000 tested, 0.036% active;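 active = mean replicate inhibition at least 50% and at least half of replicates individually reaching 50%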;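 note: exported cargo escapes ClpAP degradation while cytoplasmic cargo is degraded and loses fluorescence; 0% = median of neutral control wells and 100% = median of NaSCN control wells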
E coli growth-1: blocks Escherichia coli growth; OD600, 23 h; stronger effect = lower value; OD600 absorbance (test concentration not listed); 330,000 tested, 0.21% active;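 active = OD600 absorbance below the run mean of sample wells minus 3.6 SD, in any replicate, cut at about 0.56 in these data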
phage Ecoli inh: E. coli growth loss with phage present; growth absorbance; 360,000 tested, 0.26% active; inhibition, % at 11.9 µM; AID 651602; in the data active = inhibition above about 11%
AddAB inh: less growth of phage-infected E. coli with AddAB. E. coli expressing H. pylori AddAB, absorbance growth. inhibition, % at 11.9 µM. 330,000 tested, 0.29% active; in the data active = inhibition above about 12%;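 note: 0% = vehicle wells of infected cells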
E coli growth-2: bacterial growth inhibition, counter-screen for AddAB inhibitors; E. coli V3065 growth, OD600 absorbance, 18 h; inhibition, % at 11.9 µM; 330,000 tested, 0.27% active;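 active = inhibition above the campaign's mean inhibition across all tested compounds plus 3 SD, cut at about 9.9% in these data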;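 note: uninfected addAB+ strain grown without phage in ampicillin broth; 0% = DMSO wells and 100% = ciprofloxacin 0.95 µg/ml wells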
AddAB confirm: growth loss of T4-infected E. coli expressing H. pylori AddAB, confirmed | E. coli V3065 expressing H. pylori AddAB, T4 phage, OD; T4 phage with gene 2 nonsense mutations | 880 tested, 64% active | shares compounds with AddAB inh | inhibition, % at 11.9 µM;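 active = mean inhibition above a set limit taken from the earlier primary screen, cut at about 13% in these data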;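 note: higher means less bacterial growth since AddAB block lets phage replicate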
RecBCD counter: AddAB counter-screen: growth loss of RecBCD+ E. coli infected with mutant T4 phage | shares compounds with AddAB inh | E. coli V66 + mutant T4 phage, OD growth | inhibition, % at 11.9 µM | 880 tested, 73% active;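 active = mean inhibition above the mean of solvent-only control wells plus 3 SD, cut at about 4% in these data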;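 note: optical density read after an 18 h incubation at 37 °C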
bact viab count: reduces bacterial viability, AddAB inhibitor counter-screen; shares compounds with AddAB inh; absorbance (AddAB counterscreen); inhibition, % at 11.9 µM; 880 tested, 35% active; in the data active = inhibition above about 25%
RecBCD conf: confirmation: growth loss of phage-infected RecBCD+ E. coli (RecBCD inhibitor screen); inhibition, % at 11.9 µM; 890 tested, 45% active; AID 651982; E. coli V66 + T4 2- phage, growth OD; shares compounds with phage Ecoli inh;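 active = mean inhibition over triplicates exceeding the hit threshold derived in the original primary screen, cut at about 11% in these data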
Ecoli viability: inhibits E. coli viability, flagging RecBCD hits as nonselective; inhibition, % at 11.9 µM; 890 tested, 29% active; AID 651983; shares compounds with phage Ecoli inh; absorbance (OD) growth; in the data active = inhibition above about 20%;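 note: E. coli strain V66 grown with compound alone and no phage infection; 0% = bacteria with DMSO vehicle only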
AddAB phage OD: growth loss of phage-infected AddAB E. coli, RecBCD counter-screen. inhibition, % at 11.9 µM. AID 651984. 890 tested, 45% active. shares compounds with phage Ecoli inh. E. coli expressing H. pylori AddAB + T4 phage, OD growth; gene 2 mutant T4, recBCD-deleted host;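 active = mean inhibition above the solvent-only control wells' mean plus 3 SD, cut at about 22% in these data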;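 note: higher means less bacterial growth from phage killing when AddAB is blocked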
* marks the source's active call; other numbers are inactive results; / = no result given; ! = not active in a repeat.

SMILES	Tat export inh	E coli growth-1	phage Ecoli inh	AddAB inh	E coli growth-2	AddAB confirm	RecBCD counter	bact viab count	RecBCD conf	Ecoli viability	AddAB phage OD
COc1ccccc1OCC(=O)N/N=C/C=C/c1ccc([N+](=O)[O-])o1	20	/	12*	83*	54*	101*	24*	94*	18*	23*	99*
CC(NC(=O)c1nc[nH]c1C(=O)N1CCc2ccccc2C1)C(=O)OCc1ccccc1 (stereo unspecified)	/	0.69	/	/	/	/	/	/	/	/	/
Cc1ccc(Cl)cc1NC(=O)NC(C)C(=O)O (stereo unspecified)	/	0.67	/	/	/	/	/	/	/	/	/
Cc1nnc(NCCc2ccccc2)c2ccccc12	10	0.52	13*	18*	15*	10	8.5*	10	2	6	6
COc1ccc(CCCC(=O)NCC(=O)NN=Cc2cc(Cl)ccc2OC)cc1	/	0.69	/	/	/	/	/	/	/	/	/
Cc1cc([N+](=O)[O-])ccc1-c1ccc(C2Nc3ccccc3C(=O)N2O)o1 (stereo unspecified)	6	0.59	24*	31*	27*	22*	24*	19	18*	21*	21
Cc1ccc(C=NNC(=O)c2ccc(Cn3cc(Br)c([N+](=O)[O-])n3)o2)o1	/	0.67	/	/	/	/	/	/	/	/	/
CCn1cc(C(=O)NCCCO)c(=O)c2cc(F)c(N3CCN(C)CC3)cc21	94*	0.071*	100*	99*	99*	100*	99*	100*	99*	100*	98*
CCn1cc(C(=O)O)c(=O)c2ccc(C)nc21	3	0.063*	82*	98*	82*	94*	33*	90*	45*	78*	99*
COc1ccc(/C=N/Nc2ncnc(Cl)c2N)cc1OC	-1	/	3	1	0	/	/	/	/	/	/
COc1ccc(C=NNC(=O)Nc2cccc3nsnc23)c(OC)c1	/	0.78	/	/	/	/	/	/	/	/	/
O=C(Cc1ccc([N+](=O)[O-])cc1)N/N=C/c1ccc([N+](=O)[O-])o1	-24	/	13*	21*	14*	75*	7.1*	17	5	6	67*
O=C(CSc1ccc(-c2cccnc2)nn1)c1ccc([N+](=O)[O-])cc1	-4	0.64	3	1	0	/	/	/	/	/	/
Cc1ccc(C(=O)Sc2cccccc2=O)cc1	82*	0.14*	62*	51*	52*	64*	61*	61*	78*	81*	89*
CCCNC(=O)c1ccc2c(=O)c(O)c(-c3cccc(Br)c3)[nH]c2c1	13	0.66	20*	15*	13*	14*	13*	15	12*	13	16
CC(=NNC(=O)c1ccccc1O)c1ccc(NC(=O)c2ccccc2)cc1	/	0.63	/	/	/	/	/	/	/	/	/
Cc1cccc(C=Nn2c(C)nnc2C)c1	/	0.77	/	/	/	/	/	/	/	/	/
O=C(N/N=C/c1ccc(O)cc1O)C(=O)N/N=C/c1ccc(O)cc1O	3	/	22*	28*	30*	22*	24*	21	19*	21*	29*
O=C1NCCN1c1ncc([N+](=O)[O-])s1	21	0.066*	98*	100*	101*	96*	95*	96*	96*	97*	101*
CCOc1ccc(C(C)=NNC(=O)Cc2ccccc2)cc1	/	0.66	/	/	/	/	/	/	/	/	/
N#Cc1c(-c2ccccc2)ccn(Cc2cccc(Cl)c2)c1=O	-4	0.69	15*	21*	16*	27*	16*	19	6	9	15
NC(=O)N/N=C/c1ccc([N+](=O)[O-])o1	-2	/	63*	101*	101*	98*	40*	98*	34*	57*	103*
Cc1ccc(S(=O)(=O)Nc2cccnc2Oc2ccc(Cl)cc2)cc1	2	0.68	-1	3	2	/	/	/	/	/	/
COc1ccccc1Nc1nc(NCc2ccco2)c2ccccc2n1	/	0.59	4	-1	1	/	/	/	/	/	/
NC1CCN(c2c(F)cc3c(=O)c(C(=O)O)cn(C4CC4)c3c2Cl)C1 (stereo unspecified)	149*	0.066*	99*	97*	98*	102*	100*	102*	101*	101*	99*
SMILES	Tat export inh	E coli growth-1	phage Ecoli inh	AddAB inh	E coli growth-2	AddAB confirm	RecBCD counter	bact viab count	RecBCD conf	Ecoli viability	AddAB phage OD
Cc1ccc(C(C)C)c(OCc2ccc(C(=O)N/N=C/c3cccc(O)c3O)cc2)c1	2	/	22*	16*	14*	16*	16*	9	9	11	14
O=c1c2ccc(Cl)cc2nc(-c2cccc(C(F)(F)F)c2)n1O	-4	0.78	11*	12*	11*	4	7.9*	-1	0	2	1
c1cnc2c(c1)ccc1cccnc12	-1	0.33*	12*	12*!	12*!	13*	20*	7	10	10	6
COc1cc2cccc(OC)c(=O)c2c(O)c1OC	-1	0.74	6	0	-1	/	/	/	/	/	/
CC(=NNC(=S)NC1CCCCC1)c1ccccc1	/	0.74	/	/	/	/	/	/	/	/	/
CCCCOC1NC(=O)NC(=O)C1(F)C(=O)OCC (stereo unspecified)	/	/	6	/	/	/	/	/	/	/	/
CC(=NOc1nc(C)cc(C)n1)c1ccc(F)cc1	/	0.66	/	/	/	/	/	/	/	/	/
Cc1ccc(C)c(NC(=O)NNC(=O)c2cc3ccccc3cc2O)c1	0	0.72	14*	14*	9	12	6.9*	10	3	6	13
CCSc1ncc(C=NNc2ccc(Cl)cc2)n1C	/	0.73	/	/	/	/	/	/	/	/	/
CC12CCC(C(=O)N(CSC(=S)NN=Cc3ccccc3)C1=O)C2(C)C (stereo unspecified)	/	0.65	/	/	/	/	/	/	/	/	/

High-throughput results as filed in PubChem BioAssay.
